Each structure is given as a SMILES string. Measured potencies and affinities stand elsewhere. Values without a mark were called inactive. The source made the active and inactive calls.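 Rule for the calls: active = falling luciferase signal whose fitted half-maximal concentration is at most twice the top tested dose; inconclusive = flat inhibition between 30 and 70% or a poor curve fit; inactive = the rest.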

This test in a line: off-target signal loss in HeLa-CEM21 co-culture – HeLa F-luc CTL cells, cherry-picked, counter-screen for HIV-1 Env fusion inhibitor project, dose response (AID 652040).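 Note: 0% = median of neutral control wells and -100% = doxycycline 40 µg/mL wells; more negative values mean stronger loss of luciferase signal.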 As to conditions: HeLa-F-luc CTL cells with CEM21, firefly luciferase counterscreen; series mostly up to 35 µM.
For the compound `O=C(COC(=O)c1cc(S(=O)(=O)N2CCOCC2)ccc1O)NCc1ccc2c(c1)OCO2`, the compound was called inactive.
As for `COc1ccc(/C(C)=N/NC(=O)c2cccc(S(=O)(=O)N3CCCC3)c2)c(O)c1`, the activity change, negative = inhibition was 27.9% [at 8 µM].
For `C=CC[n+]1c(-c2ccc(C)cc2)csc1NNC(=O)Nc1ccccc1`, the outcome was inactive.
For `COCCCNC(=O)c1sc2ncnc(N3CCc4ccccc4C3)c2c1C`, the result was inactive.
Same read-out and setting: the result for `C[C@@H]1CN([C@H](C)CO)S(=O)(=O)c2ccc(C#Cc3cccc(F)c3)cc2O[C@@H]1CN(C)C(=O)CN1CCOCC1` reads “inactive”.
For `Cc1ccc2[nH]c3c(N4CCN(Cc5ccccc5)CC4)ncnc3c2c1`, the call was inactive.
Take `Cc1oc(-c2ccccc2F)nc1CN1CCC(C(=O)NCCC2=CCCCC2)CC1`: the call was inactive.
The same measure, in the same setting: the result for `COc1ccc(OC2C(=O)N(Cc3ccc4c(c3)OCO4)C2c2cccs2)cc1` (stereo not given) reads “inactive”; that for `Cc1nc2ccc(NC(=O)c3cc(S(=O)(=O)N(C)c4ccccc4)ccc3Cl)cc2s1`, “inactive”; that for `c1csc(CNc2ncnc3sccc23)c1`, “inactive”.
The same measure, in the same setting: then `COC(=O)[C@@]12CCCN1[C@H](c1ccc(-c3ccc(F)cc3)c(OC)c1)[C@H]1C(=O)N(C)C(=O)[C@H]12`, with “inactive”; and `NC(=S)c1ccc(OCCCc2ccccc2)cc1`, with “inactive”; and `Clc1ccc(-c2noc(CSc3nnc(-c4ccncc4)n3-c3ccccc3)n2)cc1`, with “inactive”.
Same read-out and setting: the result for `CCN(CCn1cccn1)C(=O)CC1C(=O)NCCN1CCc1ccccc1` (stereo not given) reads “inactive”.
In the case of `COc1ccc(NS(=O)(=O)c2ccc3c(c2)OCCO3)cc1OC`, the compound was called inactive.
For `COc1ccc(N2CCN(C(=O)C3CCC(Cn4c(=S)[nH]c5ccccc5c4=O)CC3)CC2)cc1` (stereo not given), the compound was classed as inactive.
On the same count and under the same terms, then `O=C(c1ccccc1)N1CCC(c2nc(-c3ccc(S(=O)(=O)NCC4CCCO4)cc3)no2)CC1` (stereo not given), with “inactive”; and `Cc1sc2ncnc(N3CCN(S(=O)(=O)c4ccc(Br)cc4)CC3)c2c1C`, with “inactive”; and `CC1CCC(C(C)C)C(OC(=O)Cn2c(-c3ccccc3)[n+](C)c3ccccc32)C1` (stereo not given), with “inactive”.
Same read-out and setting: the result for `Fc1ccc(-n2nnnc2-c2cnc(-c3cccs3)nc2C(F)(F)F)cc1` reads “inactive”; that for `O=C(CC1C(=O)NCCN1Cc1cccc(F)c1)NC1CCCCC1` (stereo not given), “inactive”.
Still for that read-out and setting: the result for `Nc1nc2c(ncn2[C@@H]2O[C@H](C(=O)NCC(c3ccccc3)c3ccccc3)[C@@H](O)[C@H]2O)c(=O)[nH]1` reads “inactive”; that for `c1ccc(CSc2nnc([C@@H]3CCCN3)o2)cc1`, “inactive”; that for `COc1ccc(C(=O)Nc2nc(-c3ccc(S(=O)(=O)N4CCOCC4)cc3)cs2)cc1`, “inactive”.
Turning to `COc1ccc(CCCC(=O)NCCc2ccccc2)c(C)c1`, the compound was classed as inactive.
On the same count and under the same terms, then `CC(=O)OC1c2ccccc2C(=O)N1c1ccccc1C` (stereo not given), with “inactive”.
On the same count and under the same terms, the result for `Cc1cc(N2CCN(c3nc4ccccc4s3)CC2)n2ncnc2n1` reads “inactive”.
On the same count and under the same terms, then `CCN1C(=O)[C@H]2[C@@H](c3ccc(C(F)(F)F)cc3)N[C@]3(CCCN(Cc4ccccc4)C3=O)[C@H]2C1=O`, with “inactive”; and `COC(=O)[C@]12CCCCC=C1N(Cc1ccco1)C(=O)[C@H](CC(=O)NCCc1ccccc1OC)C2`, with “inactive”.
With `Clc1ccc2c(c1)C1=C(C(c3ccncc3)O2)C(c2ccc(Br)cc2)n2ncnc2N1` (stereo not given), the compound was called inactive.
Same read-out and setting: the result for `Cn1c(C(=O)N2CCN(c3nc4ccccc4s3)CC2)cc2sccc21` reads “inactive”; that for `c1ccc2c(c1)ncn2CCCCOc1ccc2c(c1)CCC2`, “inactive”; that for `COc1ccc(C(O)c2nc3ccccc3n2C)cc1OC` (stereo not given), “inactive”.
On the same count and under the same terms, the result for `CCOc1ccc(C(=O)C2CCN(CC(=O)Nc3ccccc3N3CCOCC3)CC2)cc1` reads “inactive”.
On the same count and under the same terms, the result for `Nc1ccc(S(=O)(=O)c2ccc(N3CCOCC3)c(N)c2)cc1` reads “inactive”; that for `Cc1ccccc1S(=O)(=O)NC(=O)C1(C)CCN1C(=O)CCc1ccc(Cl)cc1Cl` (stereo not given), “inactive”; that for `CCOC(=O)[C@]12CCC=C1N(Cc1ccc3c(c1)OCO3)C(=O)[C@H](CC(=O)NCC13CC4CC(CC(C4)C1)C3)C2`, “inactive”.
For `Nc1nonc1C(=O)NCCNCc1c(OCc2ccccc2F)ccc2ccccc12`, the outcome was inactive.
With `COc1ccc(S(=O)(=O)N2CCCCC2)cc1NC(=O)CCCOc1ccc(C)cc1`, the outcome was inactive.
Take `c1csc(-c2csc3ncnc(NCCCN4CCOCC4)c23)c1`: the compound was classed as inactive.

Values taken from PubChem BioAssay AID652040 (Broad Institute, 2013).
